Compound activity as filed in PubChem BioAssay.
Compounds with a hit are over-represented: about 4.8% of the library has one in this group of screens.
hgDAF-12 ag: agonists of H. glycines DAF-12 nuclear receptor; HEK293 GAL4-hgDAF12 UAS-luciferase reporter, agonist luminescence; normalized to butyrate control; activation, % at 6.8 µM; 370,000 tested, 1.8% active; AID 687014;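 active means activation above a cutoff set at the mean of all screened compounds plus 3 SD, cut at about 10% in these data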;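 further: 0% = DMSO wells and 100% = sodium butyrate wells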
hcDAF12 agonist: activates DAF-12 receptor from parasite H. contortus; activation, % at 6.8 µM; AID 652067; 370,000 tested, 1.4% active; HEK293 hcDAF-12 lit1-tk-luc reporter, luminescence; 0% DMSO, 100% Δ7-dafachronic acid;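 active means activation above the mean of all tested compounds plus 3 SD, cut at about 5.5% in these data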;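 further: 100% = response to 3 µM Δ7-dafachronic acid high control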
DAX1 inh-1: inhibitors of DAX1 repression of SF-1 activated StAR promoter; AID 652010; inhibition, % at 6.8 µM; HEK293T StAR-luciferase reporter, SF-1/DAX-1 repression relief; 370,000 tested, 1.1% active;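 active means inhibition above the mean over all tested compounds plus 3 SD, cut at about 3.6% in these data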;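 further: 0% = DAX-1 cells with DMSO and 100% = cells lacking DAX-1 with DMSO; higher inhibition means more luminescence from relief of DAX-1 repression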
SMARCA2 act: increases SMARCA2 function in MMTV reporter cells; MG213 cells, MMTV-luciferase reporter, dexamethasone, overnight; activation, % at 9.1 µM; 370,000 tested, 1% active; AID 652017; in the data active means activation above about 7.8%;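 further: 0% = vehicle wells and 100% = reference activator wells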
ssDAF-12 act: activators of S. stercoralis DAF-12 nuclear receptor | HEK293 ssDAF-12/GRIP1 lit1-tk-luc reporter, luminescence; % of 3 µM dafachronic acid response | activation, % at 6.8 µM | 370,000 tested, 1% active;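 active means activation above the mean over all tested compounds plus 3 SD, cut at about 0.9% in these data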;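 further: 0% = DMSO-only wells and 100% = 3 µM delta7-dafachronic acid wells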
DAX1 inh-2: inhibits human nuclear receptor DAX1; HEK293 Gal4-DAX1 luciferase reporter, luminescence; inhibition, % at 6.75 µM; 340,000 tested, 0.99% active;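 active means inhibition above the mean over all tested compounds plus 3 SD, cut at about 4.2% in these data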;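 further: 0% = DAX1-transfected cells with DMSO and 100% = empty-vector control cells with DMSO; inhibition shows as a rise in luminescence from relieved DAX1 repression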
hgDAF12 ag: confirmation of H. glycines DAF-12 agonists. shares compounds with hgDAF-12 ag. HEK293 GAL4-hgDAF12 luciferase reporter, agonist mode; percent of butyrate response. activation, % at 6.8 µM. 3,300 tested, 80% active;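 active means mean activation over triplicate wells above the hit cutoff derived from the earlier primary screen, cut at about 11% in these data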;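 further: 0% = DMSO low control and 100% = 2 mM sodium butyrate high control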
LXRb DAF12 ctr: LXR-beta agonism as DAF-12 counter-screen. shares compounds with hgDAF-12 ag. HEK293 Gal4-LXR luciferase reporter, 24 h. activation, % at 6.8 µM. 3,300 tested, under 10 active. AID 743051;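 active means mean activation of the triplicate above a set limit carried over from the primary screen, none filed active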
Target sequence (P55055 whole entry, looked up, the tested form may be a part): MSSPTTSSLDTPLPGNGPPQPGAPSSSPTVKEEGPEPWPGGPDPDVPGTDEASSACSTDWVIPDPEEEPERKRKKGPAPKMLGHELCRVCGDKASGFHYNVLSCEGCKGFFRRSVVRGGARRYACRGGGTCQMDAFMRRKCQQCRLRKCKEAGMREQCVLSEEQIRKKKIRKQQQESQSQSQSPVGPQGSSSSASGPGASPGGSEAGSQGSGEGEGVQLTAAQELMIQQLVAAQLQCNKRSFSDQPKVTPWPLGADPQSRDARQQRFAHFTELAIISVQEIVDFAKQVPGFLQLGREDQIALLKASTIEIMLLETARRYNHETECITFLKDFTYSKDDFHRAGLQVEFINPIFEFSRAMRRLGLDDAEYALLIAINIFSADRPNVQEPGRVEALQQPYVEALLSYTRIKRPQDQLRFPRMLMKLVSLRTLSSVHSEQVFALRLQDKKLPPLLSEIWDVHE
An asterisk follows results filed as active; / = no result given.

SMILES	hgDAF-12 ag	hcDAF12 agonist	DAX1 inh-1	SMARCA2 act	ssDAF-12 act	DAX1 inh-2	hgDAF12 ag	LXRb DAF12 ctr
COc1ccc(Cn2c(/C=C/c3ccccc3)nc3ccccc32)cc1	18*	6.4*	3.8*	6	1	2	20*	1
COc1ccc(CCCCCCOCc2ccccc2)cc1	3	-1	0	1	-1	1	/	/
COc1cccc(C2=NOC(C(=O)N3CCOCC3)C2)c1 (stereo not given)	3	1	0	0	1	1	/	/
C(=C\c1nnc(-c2cccs2)o1)/c1ccccc1	18*	4	3.7*	7	0	3	16*	1
COc1ccc(N2C(=O)CCC2=O)c(OC)c1	13*	1	1	-6	-1	1	0	0
Cc1ccccc1-n1c(C)nnc1SCc1nc2ccccc2s1	10	5	3	2	0	1	/	/
COc1ccc(OCc2cc(C(=O)NC3Cc4ccccc4C3)no2)c(Cl)c1	15*	2	-1	-1	0	-1	2	0
N=C1/C(=C\c2ccc(OC(=O)c3ccccc3)cc2)C(=O)N=C2SC(N3CCOCC3)=NN12	5	2	1	1	0	2	/	/
O=C(NCc1ccc(OC(F)(F)F)cc1)C12CN(Cc3ccccc3)CC1C(c1cccc([N+](=O)[O-])c1)=NO2 (stereo not given)	1	-1	0	1	-1	0	/	/
CCOC(=O)c1c(-c2cccs2)csc1NC(=O)CSc1ncn[nH]1	/	/	/	/	/	-1	/	/
COc1ccc(CN2CCN(S(=O)(=O)c3ccc(F)cc3)CC2)cc1OC	0	-2	0	0	-2	-1	/	/
COc1cccc(OCc2cc(C(=O)N3CCN(C4CCCCC4)C(=O)C3)no2)c1	-3	-1	0	-3	-1	1	/	/
COc1ccc(-c2cc(-c3cccs3)nc3sc(C#N)c(N)c23)cc1	1	3	-1	-2	0	2	/	/
c1ccc(C2Oc3ccccc3C3CC(c4cccs4)=NN32)cc1 (stereo not given)	16*	6	1	-1	1	2	10	0
O=C(O)c1cc(N/N=C/C=C/c2ccccc2[N+](=O)[O-])ccc1Cl	13*	4	3	8	0	2	0	0
Cn1c(Cn2c(=O)sc3ccccc32)nnc1SCC(=O)Nc1cccc(Cl)c1	1	-1	0	1	-1	2	/	/
CCOc1ccc(C(=O)Nc2cc(C)on2)cc1	14*	2	2	3	-1	0	14*	1
Cc1ccc(NC(=O)c2ccc(Cl)c(N3C(=O)C=CC3=O)c2)cc1	14*	3	3.8*	5	1	3	0	0
CCCC1CCC(c2ccc(OCC)cc2)=CC1=O (stereo not given)	14*	1	2	0	0	3	16*	1
C=CCNCCCCOc1ccc(OCc2ccccc2)cc1	15*	3	3	8	-1	1	17*	1
Cc1cc(C)n2nc(C(=O)Nc3nccs3)nc2n1	17*	4	1	2	0	2	12*	0
O=C(N/N=C/C(Cl)=C/c1ccccc1)c1ccco1	22*	5	4.0*	4	0	2	12*	1
C/C(=N/NC(=O)c1ccco1)c1ccc(NC(=O)c2ccc(F)cc2)cc1	13*	2	3	3	-1	2	10	0
CCCC12CN3CCN(CC(C3)/C1=N\NC(=O)c1ccc(F)cc1)C2	13*	0	1	1	-1	0	2	0
COc1ccccc1NC(=O)NCC(c1ccco1)N1CCCCC1 (stereo not given)	1	-1	0	0	-1	0	/	/
SMILES	hgDAF-12 ag	hcDAF12 agonist	DAX1 inh-1	SMARCA2 act	ssDAF-12 act	DAX1 inh-2	hgDAF12 ag	LXRb DAF12 ctr
CC(=O)Nc1ccc(NC(=O)CSc2nccn2Cc2ccco2)cc1	6	-2	0	1	1	0	/	/
Cc1cc(NC(=O)c2cc(C3CC3)on2)no1	15*	0	3	0	0	1	7	0
CCOC(=O)c1cccc(NC(=O)c2cccs2)c1	5	0	0	5	-1	1	/	/
O=C1NC(=O)C(=Cc2ccc(Cl)cc2Cl)S1	18*	3	4.4*	-2	1	3	14*	1
COc1ccc(C(=O)Nc2cccc(OC(=O)c3ccco3)c2)cc1	14*	4	2	3	0	-1	14*	1
CC(C)Cn1c(N)c(C(=O)COC(=O)CC23CC4CC(CC(C4)C2)C3)c(=O)n(C)c1=O	-6	-3	-2	-3	-2	-4	/	/
Cc1ccc(SCn2nnc3ccccc3c2=O)c(C)c1	14*	0	1	5	-1	1	12*	0
Cc1ccc(-n2c(CNc3cccc(Cl)c3)n[nH]c2=S)cc1	-5	-1	0	0	-2	0	/	/
CCOc1ccc(C(=O)C2CCN(C(=O)c3ccc([N+](=O)[O-])cc3)CC2)cc1	-7	-4	-1	-4	-2	-4	/	/
Cc1ccc(/C=N/NC(=O)c2ccoc2C)s1	15*	2	3	2	0	1	10	1
Fc1ccccc1CSc1ccc(-c2ccco2)nn1	16*	2	4.1*	6	0	4	15*	1
CCC(C)(C)NC(=O)C1CCC(CNS(=O)(=O)c2cccc3nsnc23)CC1 (stereo not given)	/	/	/	/	/	1	/	/
CCCC(=O)Nc1nc2ccc(S(N)(=O)=O)cc2s1	3	4	0	2	0	1	/	/
O=C(N/N=C/c1cccc(O)c1)c1ccccc1O	16*	3	2	3	0	2	9	0
O=C(c1ccc(-c2ccc(Cl)cc2Cl)o1)N1CCOCC1	18*	0	3	1	-1	4.4*	12*	0
Cc1cccc(-c2nsc(SCC(=O)NCC3CCCO3)n2)c1 (stereo not given)	18*	0	1	1	-2	-1	2	0
COc1ccc(-c2nnc(SCC(=O)c3[nH]c(C)c(C(C)=O)c3C)o2)cc1	-1	-3	-1	1	-1	0	/	/
O=C(O)Cc1c[nH]c2ccccc12	-4	3	0	2	-1	1	/	/
